Screening results deposited in PubChem by National Center for Advancing Translational Sciences (NCATS).
Shown are actives, neighbours in structure and some others; about 2.4% of the full set was active somewhere.
D2 PAM-1: potentiates the human D2 dopamine receptor allosterically; potentiation, % (no concentration beside the values); DiscoveRx D2 beta-arrestin cells, luminescence, 90 min; 100% = 57 uM dopamine signal; 0.23% of 360,000 active; in the data active = potentiation above about 50%; inconclusive = mostly about 30% to 49%
Target sequence (P14416 whole entry, looked up): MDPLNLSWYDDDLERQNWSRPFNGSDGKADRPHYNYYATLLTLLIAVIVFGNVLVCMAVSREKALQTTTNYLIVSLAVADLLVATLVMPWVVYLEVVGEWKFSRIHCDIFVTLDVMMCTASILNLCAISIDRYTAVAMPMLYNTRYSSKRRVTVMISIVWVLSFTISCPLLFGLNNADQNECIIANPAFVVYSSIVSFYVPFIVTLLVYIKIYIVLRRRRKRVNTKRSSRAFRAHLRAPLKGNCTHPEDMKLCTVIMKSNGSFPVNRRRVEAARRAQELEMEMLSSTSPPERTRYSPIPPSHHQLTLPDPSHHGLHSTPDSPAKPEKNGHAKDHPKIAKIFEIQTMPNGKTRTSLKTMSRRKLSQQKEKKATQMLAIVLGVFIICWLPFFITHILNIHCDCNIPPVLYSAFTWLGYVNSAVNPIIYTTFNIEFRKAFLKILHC
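D2 cells co-treated with compound plus 50 nM dopamine (EC20) for 90 min at 37 deg C to detect potentiation. Beta-arrestin recruitment was read as enzyme-fragment luminescence after 1 h at ambient temperature. Full response was set by 57 uM dopamine.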
D2 ag-1: activates the human D2 dopamine receptor. P14416. HEK293 T-REx D2 cells, calcium flux agonist mode. activation, % at 2 µM. 0.53% of 340,000 active;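 active = activation over 3 SD above normal in the single-dose calcium agonist read, cut at about 30% in these data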; also: 0% is about no effect
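In this primary screen, compounds producing a positive calcium signal within 180 s of addition to tetracycline-induced, force-coupled HEK293 Trex D2 cells are flagged; cells are dye-loaded with a no-wash calcium kit beforehand.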
D2 ag-2: agonists of human D2 dopamine receptor (beta-arrestin). 0.084% of 360,000 active. activation, % (test concentration not listed). DiscoveRx PathHunter D2 beta-arrestin, luminescence, 90 min; 100% = 57 uM dopamine signal. AID 624465; in the data active = activation above about 40%; inconclusive = between about 15% and that limit
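Agonist mode: compounds alone added to overnight-plated D2 PathHunter cells for 90 min at 37 C, with 57 uM final dopamine (EC100) defining full response. Beta-arrestin recruitment detected by chemiluminescent reagent, read after 1 h at ambient temperature.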
D2 PAM-2: D2 dopamine receptor (human) potentiation; P14416; HEK293 T-REx D2, calcium flux, EC20 dopamine potentiation; potentiation, % at 10 µM; 0.34% of 340,000 active; AID 485347;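 active = potentiation over 3 SD above the plate norm, cut at about 30% in these data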; also: 0% is about no effect
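Potentiation of an EC20 dopamine calcium response measured kinetically over 180 s, after a preceding 180 s compound-only read flagging agonists. Cells: inducible Hek293 Trex D2 line, 4000/well, cultured overnight at 30 C before dye loading.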
D2 antagonist: antagonizes the human D2 dopamine receptor; P14416; HEK293 TREx D2 cells, calcium flux, dopamine EC80; inhibition, % at 10 µM; 2% of 340,000 active; in the data active = inhibition above about 30%; inactive = below that, where a call was filed; also: 0% is about no effect
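Tetracycline-induced HEK293 T-REx cells expressing D2 force-coupled to calcium signalling were dye-loaded, exposed to compound for 180 s, then challenged with an EC80 of dopamine; calcium flux was followed kinetically for a further 180 s.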
D3 arrestin ag: D3 receptor agonism confirmed, beta-arrestin readout. shares compounds with D2 ag-1. DiscoveRx D3 beta-arrestin cells, luminescence, 90 min. Potency, µM (series often up to 76.9 µM), for inactives: at the top dose activation, most hits filed as activators. 4% of 2,300 active;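 also: potency is read from the fitted curve at half-maximal effect; 100% = dopamine control response; nearly all actives have a fitted effect of over 70% in size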
D2 ag-3: activates human D2 dopamine receptor in D3 counterscreen. 5.9% of 2,300 active. DiscoveRx PathHunter D2 beta-arrestin, luminescence, 90 min; response scale: percent relative to full dopamine signal. Potency, µM (doses to about 76.9 µM), for the others: top-dose activation, hits mostly activators. shares compounds with D2 ag-1; also: potency is read from the fitted curve at half-maximal effect; % of control where 0% means no effect; nearly all actives have a fitted effect of over 70% in size
Active calls of the source: *; ? = inconclusive; . = no result given. Unless noted, calls follow the shape of the dose curve; as a rule, active = well fitted activation curve with a large enough effect; inconclusive = small, poorly fitted or top-dose-only effect; inactive = flat fitted curve, though single readings scatter.

SMILES | D2 PAM-1 | D2 ag-1 | D2 ag-2 | D2 PAM-2 | D2 antagonist | D3 arrestin ag | D2 ag-3
O=c1c2ccccc2cnn1Cc1nnc(-c2cccs2)o1 | 1 | 0 | -2 | 26 | 10 | . | .
Cc1cccc(CSc2nnc([C@@H]3CCCN3C(=O)OC(C)(C)C)o2)c1 | -31 | -1 | -3 | 0 | 36* | -1% | -5%
O=C(c1cccc2ccccc12)N1CCC(N2CCN(c3ccccc3)CC2)CC1 | 16 | 77* | 7 | -22 | 75* | 1.4µM* | ?
OC(COCc1ccc(Cl)cc1)CN1CCN(c2ccccn2)CC1 (configuration not stated) | -1 | 83* | 45* | -24 | 84* | ? | ?
CC(OC(=O)/C=C/c1cccs1)C(=O)NC1CCCCC1C (configuration not stated) | 4 | 0 | -3 | 9 | 8 | . | .
O=C(NCc1ccc2c(c1)OCO2)c1nc(Cn2cc(Br)cn2)no1 | -4 | . | 2 | . | . | -1% | -3%
COc1cccc(CN2CCN(c3ncccn3)CC2)c1 | 26 | 93* | 55* | -29 | 95* | ? | 0.63µM*
CCOc1ccc(NC(=O)CSc2nnc(CC)c(CC)n2)cc1 | . | 0 | . | 2 | . | . | .
O=S(=O)(c1ccc(Br)s1)N1CCN(CCOc2ccccc2)CC1 | -28 | 43* | 11 | -35 | 53* | ? | 20%
CN(C)S(=O)(=O)c1cccc(CNCC2COc3ccccc3O2)c1 (configuration not stated) | -8 | 77* | 12 | -27 | 106* | ? | 29%
Fc1ccc(F)c(CN2CCN(c3ncccn3)CC2)c1 | 64* | 64* | 78* | -22 | 79* | ? | 3.2µM*
C[C@H]1[C@H](C)CC[C@]2(C)CC[C@]3(C)C(=CC(=O)C4[C@@]5(C)CC[C@H](O)C(C)(C)C5CC[C@]43C)[C@H]12 (some centres not stated) | 0 | 0 | -4 | 0 | 21 | -2% | -1%
CCOC(=O)CNC(=O)CSc1ncnc2c1cnn2-c1ccc(C)cc1 | -3 | 0 | 1 | -5 | 5 | . | .
O=C(Cn1c(=O)n(-c2ccccc2)c(=O)c2sc3ccccc3c21)NC1CCCC1 | . | -1 | . | -1 | . | . | .
COc1ccccc1C(=O)NCCN1CCN(c2ccccc2)CC1 | ? | 72* | ? | -13 | 83* | ? | ?
CN(C)C(=O)c1ccc2c(c1)N(CC(=O)NCc1ccc(F)cc1)C(=O)C1CCCCN21 (configuration not stated) | . | -1 | . | 11 | . | . | .
COc1cc2c(C#CCCO)c(-c3ccc(C#N)cc3)oc(=O)c2cc1OC | 0 | 0 | 0 | -10 | 26 | 8% | -1%
Cc1nnc(N2C(=O)C(O)=C(C(=O)c3ccco3)C2c2ccc(F)cc2)s1 (configuration not stated) | -2 | 17 | -4 | 5 | -19 | -6% | -3%
CSCCC(NC(=O)c1ccccc1)C(=O)Nc1ccncc1 (configuration not stated) | -1 | 0 | 3 | -7 | -33 | . | .
O=C(NC1CCCCC1)c1ccc(-n2cncn2)c([N+](=O)[O-])c1 | -1 | . | 0 | . | . | . | .
Cc1ccc(-n2ncc3c(NCCCc4ccccc4)ncnc32)cc1 | . | 0 | . | -11 | . | . | .
CCOC(=O)c1ccc2c(c1)N(CC(=O)N1CCCCC1)C(=O)C(C)(C)O2 | -3 | -1 | -2 | -6 | 15 | . | .
CCCn1c2ccccc2c2cnn(CC(=O)N3CCN(c4ccccc4)CC3)c(=O)c21 | . | 0 | . | 14 | . | . | .
Cc1cccc(C(O)c2ncc(-c3ccccc3F)[nH]2)c1C (configuration not stated) | -6 | . | -4 | . | . | . | .
O=C(CC1COc2ccccc2O1)NCCc1ccccc1 (configuration not stated) | -2 | 1 | -1 | -1 | -2 | . | .
SMILES | D2 PAM-1 | D2 ag-1 | D2 ag-2 | D2 PAM-2 | D2 antagonist | D3 arrestin ag | D2 ag-3
COC(=O)[C@@]1(Cc2ccc(OC)cc2)[C@@H]2[C@@H](CC(=O)[C@H]2CC(=O)C(=O)N(C)C)CN1C(=O)c1ccccc1 | -25 | 1 | -7 | -2 | 11 | . | .
COc1ccc(N(CC(=O)Nc2cccc(Cl)c2)S(=O)(=O)c2c(C)[nH]c(=O)[nH]c2=O)cc1 | . | -1 | . | 0 | . | . | .
Cc1cc(Cl)ccc1Oc1ncc(CN2CCN(c3ccccc3)CC2)s1 | 17 | 65* | ? | -27 | 84* | ? | 32µM*
Cc1ccnc2c1ccc1cccnc12 | -9 | 0 | 3 | -3 | 0 | . | .
O=C(c1ccc2c3c(cccc13)CC2)C1CCCN(C(=O)c2ccc[n+]([O-])c2)C1 (configuration not stated) | -5 | 0 | 2 | 0 | 22 | -7% | -3%
CN(C)S(=O)(=O)n1cnc([C@@H]2[C@@H]3C(=O)OC[C@@H]3C[C@]23N=CN(Cc2ccccc2)C3=O)c1 | -5 | 0 | 1 | 8 | 31* | -2% | -4%
N#Cc1c(NCCN)nc(NCc2ccccc2)c2c1CCN(Cc1ccccc1)C2 | 2 | . | -1 | . | . | . | .
O=C(CCC1CCCC1)NNC(=O)c1ccc(F)cc1 | 3 | -1 | -7 | 1 | -5 | -11% | -1%
CCNC(=S)NNC(=O)c1ccccc1OC(F)F | -12 | 26 | -1 | -22 | 33* | -23% | -4%
COc1ccc(/C(N)=N/OC(=O)c2ccc(C)c([N+](=O)[O-])c2)cc1OC | 2 | -1 | -1 | 5 | -4 | . | .
COc1cccc(CC(=O)OCC(=O)NC(C)c2ccc(F)cc2)c1 (configuration not stated) | -6 | 0 | -5 | 1 | -4 | -1% | -1%
COc1ccc(S(N)(=O)=O)cc1C(=O)NCCCN1CCN(c2ccccc2OC)CC1 | -36 | 60* | 8 | -31 | 77* | -2% | 2%
COc1ccc(CN2CCN(C(=O)c3ccc(S(=O)(=O)N4CCCCCC4)cc3)CC2)cc1 | -4 | . | -1 | . | . | 6% | 14%
OC(CN1CCOCC1)CN1CCOCC1 | -9 | 1 | -2 | 11 | 12 | . | .
CCC1(C(N)=O)CC2C=CC1C2 (configuration not stated) | -2 | . | -1 | . | . | . | .
COCCN=c1scc(-c2ccco2)n1/N=C/c1ccc(O)c(O)c1O | 88* | 68* | 70* | -30 | 77* | 35µM* | 35µM*
CCC(=O)Nc1ccc2c(c1)nc(CCN1CCN(c3ccccc3)CC1)n2C | -9 | 62* | 4 | -22 | 21 | -5% | 7%
